The list is not random: actives were taken first. Their share in the collection is about 12%.
JMJD2A Tudor = inhibitors of human JMJD2A Tudor domain; AlphaScreen JMJD2A-Tudor / H3K4me3 peptide binding; Potency, µM (highest dose often 114 µM), inactives show at the highest dose activity change, negative = inhibition, hits mostly inhibitors; O75164; 390,000 tested, 4.4% active; note: potency is the fitted concentration of half-maximal effect; % is set by controls: 0 for no effect and ±100 for the full control effect; nearly all actives have a fitted effect of over 50% in size
Target sequence (O75164 whole entry, looked up, the tested form may be a part): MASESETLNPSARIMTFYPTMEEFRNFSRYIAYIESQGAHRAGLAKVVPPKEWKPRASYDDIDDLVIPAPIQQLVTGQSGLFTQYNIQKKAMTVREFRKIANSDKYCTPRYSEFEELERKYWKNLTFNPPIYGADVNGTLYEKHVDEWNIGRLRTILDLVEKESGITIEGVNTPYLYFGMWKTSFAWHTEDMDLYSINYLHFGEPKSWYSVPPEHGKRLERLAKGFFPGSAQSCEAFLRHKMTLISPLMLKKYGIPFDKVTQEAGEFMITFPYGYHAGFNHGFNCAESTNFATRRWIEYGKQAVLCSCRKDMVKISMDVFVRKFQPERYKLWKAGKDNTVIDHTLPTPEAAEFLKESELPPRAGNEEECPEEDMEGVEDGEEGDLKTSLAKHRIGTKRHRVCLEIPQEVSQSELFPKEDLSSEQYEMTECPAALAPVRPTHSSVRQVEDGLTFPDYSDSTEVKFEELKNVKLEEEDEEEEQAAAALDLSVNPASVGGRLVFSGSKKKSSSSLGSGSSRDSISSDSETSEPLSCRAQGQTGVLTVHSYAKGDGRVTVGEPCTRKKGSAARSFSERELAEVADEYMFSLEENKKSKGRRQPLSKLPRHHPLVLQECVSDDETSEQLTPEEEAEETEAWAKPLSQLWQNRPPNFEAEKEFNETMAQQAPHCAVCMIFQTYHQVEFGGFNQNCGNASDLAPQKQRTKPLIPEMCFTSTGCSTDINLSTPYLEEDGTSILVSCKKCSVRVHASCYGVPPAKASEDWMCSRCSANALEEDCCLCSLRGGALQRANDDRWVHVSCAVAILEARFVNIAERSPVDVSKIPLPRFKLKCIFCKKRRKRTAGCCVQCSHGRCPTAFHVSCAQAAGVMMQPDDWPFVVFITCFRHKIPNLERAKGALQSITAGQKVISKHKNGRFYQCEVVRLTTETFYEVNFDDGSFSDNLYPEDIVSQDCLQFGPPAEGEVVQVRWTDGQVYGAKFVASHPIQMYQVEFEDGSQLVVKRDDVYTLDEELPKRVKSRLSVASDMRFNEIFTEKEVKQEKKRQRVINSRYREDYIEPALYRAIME
BAZ2B block = blocks human BAZ2B | Q9UIF8 | AlphaScreen BAZ2B-H3K14Ac peptide displacement | Potency, µM (top dose mostly 114 µM), inactives show at the top dose activity change, negative = inhibition, most hits filed as inhibitors | 360,000 tested, 4.4% active; note: potency is the fitted concentration of half-maximal effect; % is set by controls: 0 for no effect and ±100 for the full control effect; nearly all actives have a fitted effect of over 60% in size
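Complex of BAZ2B and biotin-H3K14Ac (50 nM apiece) forms over 30 min at RT, then faces library compounds up to 110 uM for another 30 min; AlphaScreen beads added, 20 min dark incubation, luminescence read.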
HP1b chromo inh = blocks HP1-beta chromodomain binding to methylated histone tails; P83916; AlphaScreen HP1-beta / biotin-H3K9me3 peptide binding; Potency, µM (highest dose often 114 µM), for inactives: at the highest dose activity change, negative = inhibition, usual class: inhibitors; 390,000 tested, 0.56% active; AID 540317; note: potency is the fitted concentration of half-maximal effect; nearly all actives have a fitted effect of over 70% in size
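AlphaScreen: HP1-beta (50 nM) preformed 30 min with biotin-H3(1-18)K9me3 peptide (50 nM) in PBS pH 7.4, 0.01% Tween-20. Compound added for 30 min at RT, then streptavidin donor/nickel chelate acceptor beads (10 ug/mL) for 30 min.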
G9a inh = G9a (human) methyltransferase inhibition; G9a H3K9 monomethylation, AlphaScreen, 2 h; Q96KQ7; Potency, µM (doses to about 102 µM), inactives show top-dose activity, negative = inhibition, actives largely listed as inhibitors; 350,000 tested, 8.8% active; note: potency is the fitted concentration of half-maximal effect; % is set by controls: 0 for no effect and ±100 for the full control effect; nearly all actives have a fitted effect of over 75% in size
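Signal arises when biotinylated H3K9 peptide, once monomethylated, bridges streptavidin donor and antibody-captured acceptor beads. Enzyme at 20 nM was preincubated 15 min with test compounds; peptide 500 nM and SAM 20 uM then reacted for 2 h.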
PI5P4Ka inh = PI5P4K alpha (human) kinase inhibition. P48426. AID 652105. 330,000 tested, 1.2% active. PI5P4Kalpha enzyme, ADP-Glo luminescence, 60 min; stronger effect = lower value. max response, %; active = max response of -50% or lower; inconclusive = between -30% and -50%; inactive = -30% or higher; note: value at the top dose of about 77 µM; % is set by controls: 0 for no effect and ±100 for the full control effect
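qHTS, 1536-well: enzyme/substrate mix, compound by pin tool, 5 microM ATP final; RT 60 min; ADP-Glo reagents 1 (45 min) then 2 (30 min); luminescence.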
PLK1 PBD block = inhibitors of human PLK1 polo-box domain binding | P53350 | Potency, µM, inactives show max response, negative = inhibition, usual class: inhibitors | Plk1 PBD binding of FITC phosphopeptide, fluorescence polarization | 360,000 tested, 2.8% active; note: potency is the fitted concentration of half-maximal effect; series mostly up to about 57 µM; % is set by controls: 0 for no effect and ±100 for the full control effect; nearly all actives have a fitted effect of over 65% in size
* marks the source's active call; other numbers are inactive results; ? = inconclusive; · = no result shown; [ ] = another dose, or the depositor's remark. Unless noted, calls come from the whole dose curve; as a rule, active = well fitted curve in the direction sought with a large enough effect; inconclusive = small, poorly fitted or top-dose-only effect, or another doubt; inactive = no such curve, though single readings can be large; an effect the other way counts as inactive or inconclusive.

SMILES	JMJD2A Tudor	BAZ2B block	HP1b chromo inh	G9a inh	PI5P4Ka inh	PLK1 PBD block
CCOC(=O)c1ccc(N=C2C(=S)N(c3ccc(C(=O)OCC)cc3)C(=N)N2/N=C/c2ccccc2)cc1	?	-3.0%	-40.7%	3.98µM*	·	?
O=C(Cc1ccccc1)NN1C(=O)/C(=C/c2ccc(C(=O)O)cc2)SC1=S	-16.9%[11.4 µM]	-16.2%	30.8%	·	-1.3	-13.6%
CCN1/C(=C\C=C2\C(=O)N(C)C(=S)N2C)Sc2ccccc21	-29.3%[11.4 µM]	·	?	?	6.1	-17.5%
Cc1ccc(C(=O)CSc2cc(C)[nH]c(=O)n2)cc1	?	44.7µM*	-4.2%	-9.3%[0.501 µM]	-24.4	-29.0%
COc1ccc(C(=O)O)cc1S(=O)(=O)NC(C)(C)C	-1.5%[11.4 µM]	-21.5%	0.5%	-2.0%	-12.8	23.8µM*
O=C(NCC1CCCCC1)c1ccc2nc([C@@H]3O[C@H](CO)[C@@H](O)[C@H]3O)[nH]c2c1	·	·	·	·	7.5	-11.6%
CC1=CC(=O)C(C(C)C)=C/C1=N\OC(=O)c1cccc2nc(C)oc12	-20.1%	4.9%	17.2%	11.9%[59 µM]	7.1	-28.6%
Cc1ccnn1-c1ccc(C(=O)NCc2ccccc2CN2CCOCC2)cc1	-6.2%	·	9.2%[57 µM]	·	-8.6	-0.6%
O=C(O)Cn1cc(C(=S)N2CCCCC2)c2ccccc21	?	5.7%	-8.8%	10µM*	-13.3	15µM*
CCc1ccc(CN(C)CC(O)COc2cccc3ccccc23)cc1 (stereo not drawn)	2.51µM*	-29.2%	?	22.4µM*	20.8	3.3%
C/C=C/CSc1nc2c(c(=O)[nH]c(=O)n2C)n1CCC	-11.3%	·	4.7%	-11.6%[59 µM]	-8.4	-17.5%
CC(=O)c1sc2nc(CSc3nnnn3-c3ccccc3)[nH]c(=O)c2c1C	-31.5%	?	9.6%	56.2µM*	-82.9*	?
CC1(C)N=C(N)N=C(N)N1c1ccc(Oc2ccc(Cl)cc2)c(Cl)c1	-24.0%	-13.7%	18.7%	20.8%[2.33 µM]	3.7	-7.3%
Cc1ccccc1C(=O)Nc1nnc(S(=O)(=O)N(C)Cc2ccc(Cl)cc2)s1	-6.2%	-6.8%	36.7%	-28.5%[59 µM]	·	·
Cc1cccc(C(=O)Nc2nnc(C3=COCCO3)o2)c1	39.8µM*	7.94µM*	22.6%	7.1%	2.4	6.3%
O=C(COc1ccccc1[N+](=O)[O-])N1CCC(Cc2ccccc2)CC1	-5.3%[11.4 µM]	·	-20.9%	?	-5.1	?
CCOc1ccc(N(CC(=O)NC2CCCCC2)S(=O)(=O)c2c(C)noc2C)cc1	?	-0.6%	17.8%	19.1%[59 µM]	-1.1	29.9µM*
COC(=O)c1ccccc1NC(=S)NC(=O)c1ccc2c(c1)OCO2	-7.6%	-18.9%	9.3%	39.8µM*	-0.4	?
COc1ccc(CCNCC(O)COc2c(C)cccc2C)cc1OC (stereo not drawn)	?	50.1µM*	?	-5.3%	-2.7	-17.8%
O=C(NCCSc1ccccn1)c1ccc(Cl)cc1	-7.7%	2.3%	53.3%	10.9%[59 µM]	0.6	-10.0%
CC1CCCC(NC(=O)COC(=O)COc2ccc(Br)cc2)C1C (stereo not drawn)	6.7%	·	37.9%	·	-4.1	4.3%
COc1ccc2[nH]c3c(c2c1)CCN1C(=O)C(CC(=O)NCc2ccco2)C[C@H](C(=O)N2CCOCC2)[C@@]31C (stereo partly drawn)	-25.9%	·	4.6%	·	0.2	-7.5%
COc1ccc(C)cc1NC1(c2ccccc2)C(=O)c2ccccc2C1=O	28.2µM*	?	?	12.6µM*	·	·
CCN(CC)S(=O)(=O)c1ccc2c(c1)N(CC(=O)NCCc1ccccc1)C(=O)CO2	-18.2%	-13.4%	12.4%	-5.3%[59 µM]	·	·
COC(=O)c1ccc(C2c3c(oc4ccccc4c3=O)C(=O)N2CCCN2CCOCC2)cc1 (stereo not drawn)	-12.0%	-2.9%	45.7%	35.5µM*	-2.9	?
SMILES	JMJD2A Tudor	BAZ2B block	HP1b chromo inh	G9a inh	PI5P4Ka inh	PLK1 PBD block
COc1ccc(CNc2ccc(Cl)cc2)cc1Cn1ccnc1	50.1µM*	25.1µM*	?	35.5µM*	-4.1	-3.4%
CCN(CC)C(=O)c1sc2c(c1C)c(=O)n(Cc1ccccc1)c(=O)n2Cc1c(C)cc(C)cc1C	-15.3%	-16.5%	27.1%	-4.5%[59 µM]	·	·
Cc1ccc(C(=O)Nn2cnnc2)c(Cl)c1	-14.6%	-4.4%	26.8%	-0.5%	-2.6	-5.9%
COc1ccccc1-c1ccc([C@@H]2C[C@H]3[C@H](CON3C)CN2C(=O)c2ccco2)cc1	·	·	·	·	6.5	-5.1%
O=C(N/N=C/C=C\c1ccco1)c1cccs1	-23.1%	44.7µM*	7.1%	?	-27.0	-10.6%
COc1ccc(NC(=O)NNC(=O)CCc2ccc(O)c(O)c2)cc1OC	28.2µM*	-16.9%	?	-11.5%	-3.3	-6.2%
O=[N+]([O-])c1cccnc1Oc1cc(Cl)c(Cl)cc1Cl	·	·	·	·	12.8	16.8µM*
C(=N\n1cnnc1)/c1ccc2c(c1)OCO2	-14.4%	7.3%	21.6%	18.0%	-1.6	-0.4%
COc1ccccc1CCC(=O)N1CCN(S(=O)(=O)c2cc(C(F)(F)F)ccc2Cl)CC1	-15.2%	0.5%	36.8%	8.91µM*	6.6	-4.0%
Nc1nnc(-c2ccc(Cl)c([N+](=O)[O-])c2)s1	-21.0%	-20.1%	2.1%	44.7µM*	?	-24.6%
CCN1C(=O)/C(=C/N2CCc3ccccc3C2)SC1=S	-25.5%	15.2%	15.3%	·	2.8	-0.5%
CNC(=O)c1[nH]cnc1C(=O)Nc1ccccn1	?	56.2µM*	-2.3%	·	-2.3	3.1%
CC1CCCCC1NCC#CCOc1ccc(Cl)cc1 (stereo not drawn)	20µM*	50.1µM*	?	14.1µM*	-1.0	2.8%
COCCn1c(N)c(N(Cc2ccccc2)C(=O)CSCC(=O)Nc2ccc(C)cc2)c(=O)[nH]c1=O	-6.9%	-3.6%	34.5%	31.6µM*	6.8	-7.0%
CCn1nnnc1NC(=O)c1cc(OC)c(OC)c(OC)c1	79.4µM*	-17.8%	7.9%	1.5%	3.1	26.7µM*
COc1ccc(NC(=O)c2oc3ccccc3c2NC(=O)c2cc(C)cc(C)c2)c(OC)c1	-15.2%	-32.9%	26.9%	-0.9%[59 µM]	·	·
CCCc1c(C)nc(N2CCN(c3ccccc3OC)CC2)[nH]c1=O	-9.8%	9.7%	13.3%	-9.1%	1.3	-5.0%
